# Assay results as given in ChEMBL document CHEMBL3988442, “University of Dundee, Small-Polar-MMV Screening Library” (2021).
# Screen size: about 69,000 compounds; about 950 (1.4%) showed an effect of 50% or more. What follows is part of a selection rich in strong results, with near analogues and random picks from the rest.
# Test system: Mycobacterium tuberculosis
# Experiment: Cornell M. t heat shock assay; note: in the data most compounds retested in dose-response had high values
# Type: functional, organism-based
# Parameters: dose or concentration left out as unconfirmed
row,SMILES,Percent Effect
1,CNC(=O)c1cccc(C2CNCCN2C(=O)c2cccc(F)c2)c1.Cl (stereo unspecified),-24.93%
2,CC1CCN(c2ncc3c(n2)CN(C2CCS(=O)(=O)C2)C3=O)CC1 (stereo unspecified),-20.34%
3,COCCN1CCN(CCS(=O)(=O)C(F)(F)F)CC1C (stereo unspecified),105.5%
4,CCCc1nc(NCCOC)c2c(n1)c(C)nn2CC,-17.61%
5,CN(CCCc1cc(-c2ccc(F)cc2)n(C)n1)CC(=O)NC(N)=O,24.77%
6,Cc1cc(N(C)Cc2noc(C)n2)n2nc(C)c(C)c2n1,0.3178%
7,CC(C)=CCN1C(=O)[C@H]2CC[C@@H]1CN(c1ncccn1)C2,-39.45%
8,CCOCc1cnc2n1CCN(C(=O)Cc1cccs1)C2C (stereo unspecified),-15.31%
9,CC(C)c1cc(CN2CCC(N)CC2)no1,-1.347%
10,COc1ccc(CNC(c2cccc(F)c2)c2cnn(C)c2)cc1 (stereo unspecified),-3.342%
11,Fc1cccc(N2C[C@H]3CCN(c4cccnc4)C[C@H]3C2)c1.O=C(O)C(F)(F)F,98.87%
12,CC(C)c1nn(C)c(N(C)C)c1CNC(C)c1ccc2c(c1)OCO2.Cl (stereo unspecified),11.17%
13,COC(=O)CCc1c(C)nn(-c2nc(C)cc(=O)[nH]2)c1C,103.1%
14,COc1c(CNC(c2ccc(F)cc2)c2nccn2C)c(C)nn1C (stereo unspecified),-11.67%
15,Cn1c(CNCC2CCCN2c2cccnn2)nc2ccccc21 (stereo unspecified),3.675%
16,OC(CN1CCN(CC2CC2)CC1)c1ccc(Br)cc1 (stereo unspecified),6.961%
17,Cl.Cn1ccnc1N1CCN(C(=O)Cc2ccccc2)CC1,-7.185%
18,CC(C)C[C@H](N)COc1cccc(F)c1Oc1ccccc1,5.666%
19,CCOc1cccc2c1OCC(=O)N(c1ccc(N(C)C)cc1)C2,78.25%
20,O=C(O)C(F)(F)F.O=C1NCC[C@]12CN(CC1CCOCC1)C[C@H]2c1ccccc1,-6.347%
21,Cc1nc(COC[C@@H]2CC[C@H]3[C@H](CCN3c3ncccn3)O2)cs1.O=C(O)C(F)(F)F,3.819%
22,Cc1cccc(CN2CCC3(CC2)CN(c2cccnc2)C(=O)CO3)n1.O=C(O)C(F)(F)F.O=C(O)C(F)(F)F,-14.12%
23,CN(C)C(CNC(=O)c1cc2c([nH]c1=O)CCCC2=O)c1ccsc1 (stereo unspecified),-5.178%

row,SMILES,Percent Effect
1,Cc1[nH]nc2ncc(C(=O)N3CCN(CC(C)O)CC3)cc12.Cl (stereo unspecified),-10.49%
2,O=C(CCC1CCCO1)NCCCC(=O)Nc1ccc(Cl)cc1 (stereo unspecified),104.2%
3,Cl.O=C(N1CCCC1)C1(Cc2ccc(-c3cccs3)cc2)CCNC1 (stereo unspecified),-20.63%
4,O=C(Cc1c[nH]c2ccccc12)N1CCN(C(=O)c2ccoc2)CC1,3.224%
5,c1ccc(-c2nc3c(c(NCc4nnc5n4CCC5)n2)CCNC3)cc1,-1.823%
6,Cc1c(NC(=O)c2ccc(Br)cc2)c(C(=O)N(C)C)nn1C,5.328%
7,Cc1nc(CN2CCOCC3(CCN(c4ncccn4)CC3)C2)cs1.O=C(O)C(F)(F)F,-11.45%
8,CN(C)S(=O)(=O)N1CCO[C@H]2[C@H](Oc3cccnc3)CC[C@@H]21.O=C(O)C(F)(F)F,-23.12%
9,COCCn1ccc(=O)c(OCC(=O)Nc2ccc(Br)cc2)c1C,17.79%
10,Cl.OC1(c2ccc(F)cc2)CCN(Cc2ccccc2N2CCCC2)CC1,3.038%
11,O=C(O)C(F)(F)F.O=C(O)C(F)(F)F.O=C(O)C(F)(F)F.c1cncc(CN2CC[C@@H]3O[C@H](COCCN4CCCC4)CC[C@@H]32)c1,-18.74%
12,COCC(=O)NC1CC2(CCN(Cc3ccco3)CC2)c2ccccc21.O=C(O)C(F)(F)F (stereo unspecified),-0.75%
13,Cn1cnc(S(=O)(=O)N2CCCC2)c1Cl,74.4%
14,Cc1cnccc1-c1cnn(CCNC(=O)c2ccccn2)c1C1CC1.Cl,22.13%
15,CN(C)c1nc(N)nc(CN2CCCC2c2cccs2)n1 (stereo unspecified),97.97%
16,Cc1nn(-c2cc(Cl)cc(Cl)c2)c(C)c1CCC(=O)O,19.8%
17,CN(CCCO)Cc1cc(Cl)ccc1OCC(O)CN1CCCCCC1 (stereo unspecified),44.14%
18,CCOCC1CN(Cc2ccc(F)cc2)Cc2nn(C)cc21.O=C(O)C(F)(F)F (stereo unspecified),-29.18%
19,CS(=O)(=O)CC(=O)N1C[C@H]2CCC[C@@]2(COCc2ccccn2)C1.O=C(O)C(F)(F)F,1.254%
20,CCCOc1ccccc1CN[C@@H]1CCC[C@H]1Cc1cc(C)no1.O=C(O)CC(O)(CC(=O)O)C(=O)O,-26.27%
21,CC1CN(CC(=O)N2CCCC2)CCN1c1ccc2nncn2n1 (stereo unspecified),15.46%
22,CC(=O)Nc1ccc(OCc2noc(C(=O)N3CCCCC3)n2)cc1,65.04%
23,O=C1C[C@H]2CC[C@@H](CN1)N2C(=O)CCc1ccccc1,16.33%

row,SMILES,Percent Effect
1,Cc1cnn(CCNCc2csc(-c3ccc(C(N)=O)cc3)n2)c1,-3.906%
2,c1cncc(O[C@H]2COCCN(Cc3c[nH]c4ccccc34)C2)c1,58.82%
3,Cn1cnc2c1CCN(Cc1csc(-c3ccc(F)cc3)n1)C2,1.572%
4,Cc1n[nH]c(C(=O)NCc2ccnc(OCC(F)(F)F)c2)c1Br,65.15%
5,Cn1cc(CN2CCC(F)(F)C3(CCN(c4ncccn4)C3)C2)cn1.O=C(O)C(F)(F)F.O=C(O)C(F)(F)F (stereo unspecified),-18.65%
6,OC(CN(Cc1ccccc1)Cc1cscn1)c1cccs1 (stereo unspecified),5.463%
7,CCN1Cc2cc(F)ccc2N(CC(O)C(F)(F)F)CCC1=O (stereo unspecified),51.9%
8,Cc1cc(C)n(CC2CCCN2C(=O)c2nccc3ccccc23)n1 (stereo unspecified),3.715%
9,Cl.O=C(C1CCCC1)N1C[C@@H](c2ccsc2)[C@@H]2CN(C3CCCC3)CC[C@@H]21,3.962%
10,CN(C)CCNC(=O)c1cc(-c2cnc(N3CCCC3)nc2)cn1C.O=C(O)C(F)(F)F,-14.58%
11,Cl.FC(F)CNc1cnc(C2CCNCC2)cn1,9.975%
12,Cc1ccccc1-n1cc(-c2ccnc(N3CCCC(O)C3)n2)cn1 (stereo unspecified),0.7216%
13,O=C(O)C(F)(F)F.O=C(O)C(F)(F)F.O=C1COC2(CCN(Cc3ccncc3)CC2)CN1,-17.34%
14,COc1ccccc1CN1CC(OC)CN(C(=O)CC(C)C)CC1=O (stereo unspecified),-13.24%
15,Fc1ccc(-c2nc(CNCCn3cccn3)cs2)cc1,66.63%
16,CC(C)c1cc2c(s1)NC(c1ccccc1)NC2=O (stereo unspecified),16.99%
17,c1cnnc(N2CCCC2CNCc2nc(-c3ccco3)no2)c1 (stereo unspecified),13.72%
18,Cc1nc(COC[C@H]2CCC[C@@]23CN(C(C)C)CCO3)cs1.O=C(O)C(F)(F)F,-25.66%
19,O=C(Cc1ccccc1)N1C[C@@H]2OCCN(CC3CCCO3)[C@@H]2C1.O=C(O)C(F)(F)F (stereo partly specified),-18.47%
20,CCOc1cc(C)nc(N2CCN(C(=O)c3cc(C)on3)CC2)n1,-16.01%
21,c1cnc(-c2nc(CNCCn3cccn3)cs2)nc1,-0.9429%
22,O=C(O)C(F)(F)F.c1cnc(N2CCOCC3(CN(Cc4cc[nH]n4)CCO3)C2)nc1 (stereo unspecified),-18.22%
23,Cc1cc(C)n(CC2CCCCN2CC(=O)Nc2nnc(C)s2)n1 (stereo unspecified),10.12%

row,SMILES,Percent Effect
1,N#Cc1ccc(NC2CCN(c3ncccn3)CC2)cc1C(F)(F)F,101.3%
2,O=C(O)C(F)(F)F.O=C(O)C(F)(F)F.c1cnc(N2C[C@H]3CN(CC4CCOC4)C[C@H]3C2)nc1 (stereo partly specified),-39.47%
3,O=C(c1ccccc1)N1CC[C@H]2C[C@@H](c3nnc(C4CC4)o3)O[C@@H]2C1,48.55%
4,CC(C)COC(=O)N1CC(=O)N(CCCc2ccccc2)CC(O)C1 (stereo unspecified),54.63%
5,COCCN(C)c1ccc(NCc2cccnc2)nc1,21.66%
6,Cc1cnccc1-c1cnn(CCNC(=O)c2ccncc2)c1C1CC1.Cl,-0.5476%
7,Cn1ccnc1CN1CCC2(CC1)COCCN(S(C)(=O)=O)C2.O=C(O)C(F)(F)F,17.11%
8,Cc1nnc([C@@]23CCO[C@@H]2CCN(S(=O)(=O)c2cccnc2)C3)o1,18.46%
9,CNc1nc(C2CCCN2)nc2c1CCN(S(=O)(=O)C1CCCCC1)C2.Cl (stereo unspecified),12.62%
10,O=C(CCCNC(=O)C1CCCO1)Nc1ccc(Cl)cc1 (stereo unspecified),-4.15%
11,O=C(O)C(F)(F)F.O=C(c1ccno1)N1CCO[C@@H]2CC(COCc3ccccn3)C[C@H]21 (stereo partly specified),1.135%
12,O=C(CCc1ccsc1)NCC1CCN(C2CC2)C1 (stereo unspecified),-16.29%
13,O=C(CC1CC1)N1C[C@@H]2CCN(c3cnccn3)C[C@@H]2C1.O=C(O)C(F)(F)F,-16.38%
14,O=C1NCCCc2[nH]c(Cc3cccc(Cl)c3)nc21,2.952%
15,CNC(=O)CN1CC[C@H]2CN(C(=O)c3ccc(C)cc3)C[C@H]2C1.O=C(O)C(F)(F)F,-25.29%
16,CCCc1cc(=O)n(CC(N)=O)c(-n2nc(C)cc2C)n1,28.09%
17,Cc1cc(NC(=O)NCCc2ccccc2)n(C)n1,-19.68%
18,CCC(CNC(=O)c1ccccn1)N1CCc2ccccc2C1 (stereo unspecified),64.91%
19,CC(=O)N1CCC[C@@H](NCc2c[nH]c3ccccc23)[C@@H]1c1ccc(C)s1.Cl,67.48%
20,CC(Cn1cccn1)NCc1csc(COc2ccccc2)n1 (stereo unspecified),96.83%
21,CC(c1ccco1)N(C)Cc1cccc(C(=O)Nc2nccn2C)c1 (stereo unspecified),105%
22,COc1cc(Cl)cc(CN2CCCC(N3CCCC3)C2)c1OC (stereo unspecified),98.75%
